# Assay results reported in PMC12136788.
# Where a chain is given by its changes, count along the chain named. In all, about 5,800 sequences were measured (“enrichment r”: median about 0.68, highest 2% from about 11 on). What follows is part of a selection rich in the highest values, with near analogues and random picks from the rest.
# T1: UNK ZnF1-6 (called full-length) (human, UniProt Q9C0B0 30-357)
# T1 sequence: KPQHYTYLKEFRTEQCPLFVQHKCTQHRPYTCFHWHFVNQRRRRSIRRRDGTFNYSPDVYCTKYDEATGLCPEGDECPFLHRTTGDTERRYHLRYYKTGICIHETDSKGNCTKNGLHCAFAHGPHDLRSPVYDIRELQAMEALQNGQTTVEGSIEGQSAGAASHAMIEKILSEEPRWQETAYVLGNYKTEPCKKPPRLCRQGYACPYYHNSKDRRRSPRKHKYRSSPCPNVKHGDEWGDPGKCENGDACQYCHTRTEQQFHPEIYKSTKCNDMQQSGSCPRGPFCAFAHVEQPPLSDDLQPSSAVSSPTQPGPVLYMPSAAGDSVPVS
# B1: chr5:136976780:136976881:-|3pUTR|ENSG00000152377|msi1|FALSE|unique (ssRNA)
# RNA: GGGAGUUCUACAGUCCGACGAUCCUUAAAUUAGCAUGUUCCAAUCCAGUCGGCAUUGCCUGAAUACAGUAGCAUCAUACCUAUAGUUGGUCUUAGAUAAGAAAUGAACUACUUGAUAUAGCAAAGUCCUUUGGCUUCGUAAAUCAACAGAGGAUUGAGCAUCA
# B2: chr5:24509697:24509799:-|CDS|ENSG00000040731|unk|FALSE|unique (ssRNA)
# RNA: GGGAGUUCUACAGUCCGACGAUCACUCGACUAUGAGAGCCGAAGACUUUAUACUCUGAAAGUCGAAGCAGAAAACACCCAUGUAGAUCCCCGUUUUUAUUACCUAGGACCAUUUAAAGAUACUACCAUAGUGAAAAUCUCUAUCAACAGAGGAUUGAGCAUCA
# B3: chr12:48342538:48342639:-|3pUTR|ENSG00000167528|unk|FALSE|unique (ssRNA)
# RNA: GGGAGUUCUACAGUCCGACGAUCUUGUUAAACAUUUUGAGUAUCACUCUUGCAUACUGUUACUAUUAUAUUUUCUCUAUAUAUAGACAGAAAGGCCAUUUUAGAAUAUUAAAGGCUCUGAAAAUUUCUGCAGUAGACCCAACUCAACAGAGGAUUGAGCAUCA
# B4: chr12:50748518:50748596:+|3pUTR|ENSG00000066084|msi1_unk|FALSE|overlapping (ssRNA)
# RNA: GGGAGUUCUACAGUCCGACGAUCUCAAAUUCAAACUACAGUACUGUGUAAUUAUGUAUAAAGUUUUUUUAUUUAUUUGAAGUUAGACUAGAUAUACGUUUUUAAAUUUAACAUCUGGCUGGACAGUGUUCUAUUAACUCAUUGCAACAGAGGAUUGAGCAUCA
# B5: chr6:105100707:105100870:-|3pUTR|ENSG00000112276|msi1|FALSE|unique (ssRNA)
# RNA: GGGAGUUCUACAGUCCGACGAUCUGAGAUAUAUAUUUUCACAGUCUUUUCUAGAUAUAUUAUUGUUUUAACUUAACAAAUCUUAGCAAUCUCUCAAUGCCUUUUCACUUAUUUUUUUCCAAGUUAUGAUUCUUUUUCCUCACACAACAGAGGAUUGAGCAUCA
# B6: chr9:5123879:5124511:-|three_prime_utr|ENSG00000120210|control|control|control (ssRNA)
# RNA: GGGAGUUCUACAGUCCGACGAUCCUGGUAAAUUGGAUUGCCAUAUGCAGAAGAAUGAAACUGGACCCAUAUUUAUCACCAUAUAGAAAAAUUAACUCGAUCGAUUACAGACUUAAAUGUAAGAUCUGAAACUAGAAAAAUACUCAACAGAGGAUUGAGCAUCA
# B7: chr8:103442975:103443076:+|3pUTR|ENSG00000164934|msi1|FALSE|bound_elsewhere (ssRNA)
# RNA: GGGAGUUCUACAGUCCGACGAUCGGACUAGAUUAAUUGCAAACAUUUUAGUUAUAUGUGUAGAGCUUUAUUGUUACUCCUUUUAGCUACCCUGAAAAAUGAUCCUUAAAGGUGGCCUAGUUGGUAAGACUGUUUUAUCCUUAACAACAGAGGAUUGAGCAUCA
# B8: chr3:168010103:168010202:-|3pUTR|ENSG00000173905|msi1_unk|FALSE|overlapping (ssRNA)
# RNA: GGGAGUUCUACAGUCCGACGAUCGCUCAAACAUAAAUCUGCCUACUGAACUCUAGGAUAUUUAAUUACAAAAAUUAAGAACUUAGACUUUUUUAAAACUUUUGUAUUAGAAAUGCGCAUACAUUUAUAUGAAUAUAUUUUGAUCAACAGAGGAUUGAGCAUCA
# B9: chr20:59325757:59325866:+|3pUTR|ENSG00000124205|unk|FALSE|unique (ssRNA)
# RNA: GGGAGUUCUACAGUCCGACGAUCUUAUGUGGAUCUGUUCAAAGUAGUCACUGUAUAUACGUAUAGAGAGGUAGAUAGGUAGGUAGAUUUUAAAUUGCAUUCUGAAUACAAACUCAUACUCCUUAGAGCUUGAAUUACAUUUUUCAACAGAGGAUUGAGCAUCA
# B10: chr3:168010103:168010202:-|3pUTR|ENSG00000173905|msi1_unk|total|mutant (ssRNA)
# RNA: B8 RNA with U53C, A54C, U83C, A84C, U107C, A108C
# B11: chr11:118396625:118396726:+|3pUTR|ENSG00000110344|msi1|FALSE|bound_elsewhere (ssRNA)
# RNA: GGGAGUUCUACAGUCCGACGAUCAACUUGACAAUGCUCCCCUGGCUUGCAGGAAAUUAUACUUAUUAUAGCAUCACCAAGUUUAGAAAUCAUCACUAAUUUUCACCCUCUGUUGUCUCUUCAUAUUCUUCUUCCUUUUCCUAACAACAGAGGAUUGAGCAUCA
# B12: chr6:105100707:105100870:-|3pUTR|ENSG00000112276|msi1|total|mutant (ssRNA)
# RNA: B5 RNA with U51C, A52C, U83C, A84C
# B13: chr3:64018827:64018930:-|CDS|ENSG00000163636|unk|FALSE|unique (ssRNA)
# RNA: GGGAGUUCUACAGUCCGACGAUCUGAACUCAUGGAUUAUAAAACAUUUGUGACUUAUACUGUCUAUGUCAGUAUGAUUGCCUUAGAAAGACCAGAUCUCAGGGAAAAGGUAAUGACCAAACUUUAAUACUCAAAUUUAAAGACCAACAGAGGAUUGAGCAUCA
# B14: chr6:43570573:43570674:-|CDS|ENSG00000124571|unk|FALSE|unique (ssRNA)
# RNA: GGGAGUUCUACAGUCCGACGAUCGGUGUAGGAAACACAGACAGAAUUGGUGAUGUUUAUCCUUUUGCGACUGGCAGAGGAUGUAGUGACUUUUCAGACACUUCCCCCUCAAAGAAGAAGGGACAUCCAGCAAACAUUAACCCACAACAGAGGAUUGAGCAUCA
# B15: chr11:73394502:73394603:+|CDS|ENSG00000054967|msi1|total|mutant (ssRNA)
# RNA: GGGAGUUCUACAGUCCGACGAUCCACCAUCUCCACACCGUGCAGGGCCUGGCCUCGCUCUCUGGCCCCUGCUGCUCCCGCUGCCGCCAGAAGAAGUGGCCCGAGGUGCUGCUGUCCCCUGAGGCUGCCGCCGCCACUACUCCUCAACAGAGGAUUGAGCAUCA
# B16: chr3:107805913:107806014:+|3pUTR|ENSG00000114439|msi1_unk|FALSE|overlapping (ssRNA)
# RNA: GGGAGUUCUACAGUCCGACGAUCUACAUGGAGAUUUAAGUUUAAGAUGGUUUAUAUAAUAGGUUAUACCUACAUUUAUAUUGUAGAAUAAAUAUUAAAAAGCCUGUUCCAGAGACUCCCAAGCAGCCUGGGCAGGCAGAUGUACAACAGAGGAUUGAGCAUCA
# Target: T1, UNK ZnF1-6 (called full-length)
# Experiment: nsRBNS (natural sequence RNA bind-n-seq); RBNS binding buffer (assumed for nsRBNS): 25 mM Tris pH 7.5, 150 mM KCl, 3 mM MgCl2, 0.01% Triton X-100, 500 ug/ml BSA, 20 U/ml SUPERase-In, 4 C; UNK is unkempt and MSI1 is Musashi-1; names of the RNAs are library labels; protein concentration not given here; high values mean tight binding
row,Binder,binding signal
1,B1,8.89 enrichment R
2,B2,1.94 enrichment R
3,B3,3.54 enrichment R
4,B4,6.56 enrichment R
5,B5,18.7 enrichment R
6,B6,21.7 enrichment R
7,B7,6.96 enrichment R
8,B8,12.6 enrichment R
9,B9,20.3 enrichment R
10,B10,3.17 enrichment R
11,B11,4.24 enrichment R
12,B12,3.08 enrichment R
13,B13,0.48 enrichment R
14,B14,0.529 enrichment R
15,B15,0.888 enrichment R
16,B16,1.89 enrichment R
